Molecules are shown by their SMILES. Records with an inconclusive call do not appear. Activity calls are given as the source filed them. Calls follow the shape of the dose curve; as a rule, active = well fitted inhibition curve with a large enough effect; inconclusive = small, poorly fitted or top-dose-only effect; inactive = flat fitted curve, though single readings scatter.

For 22 molecules, Potency results are on record in PubChem BioAssay (NCATS).

Holding throughout (assay): qHTS profiling for inhibitors of Plasmodium falciparum proliferation (AID 504749); also: nearly all actives have a fitted effect of over 60% in size
What all share (settings): P. falciparum in erythrocytes, SYBR Green DNA, 72 h; series mostly up to 28.7 µM

The subject of one assay is N140. Put shortly: (§1)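 P. falciparum-infected erythrocytes (0.3% parasitemia, 2.5% hematocrit) incubated with compound 72 h at 37 C, 5% CO2. Parasite DNA detected by SYBR Green after lysis, overnight at room temperature; normalised to 0.29 uM artemisinin and DMSO.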
The next assay has as its system P93_24. Put shortly:
as §1

The next assay has as its system P94_40. Put shortly: as §1
For another assay, the system named is PAD. Put shortly:
as §1

A further assay relates to PC15. Summed up:
as §1

The subject of another assay is PC26. Put shortly:
as §1

The test system of the next assay is PC49. Put shortly: as §1
For a further assay, the system named is SC27B. Summed up: as §1
A further assay has as its system TAB109. Summed up: as §1
The subject of the next assay is TAB113. Summed up:
as §1
Potency is read from the fitted curve at half-maximal effect.

With `CC(C)(C)CC(C)(C)c1ccc(OCCOCC[N+](C)(C)Cc2ccccc2)cc1`, the Potency is 3.98 µM (active) in the assay with N140; 6.31 µM (active) in the assay on P93_24; 5.01 µM (active) with P94_40; 8.91 µM (active) with PAD; 5.01 µM (active) in the assay on PC15; 4.26 µM (active) in the assay with PC26. For the same molecule, the Potency in the assay with PC49 is 6.31 µM (active); in the assay with SC27B, 5.62 µM (active); in the assay on TAB109 it was 5.62 µM (active); in the assay with TAB113, 3.55 µM (active).

In the case of `NC(=NCCCCCCN=C(N)/N=C(\N)Nc1ccc(Cl)cc1)/N=C(\N)Nc1ccc(Cl)cc1`, the Potency was 0.004 µM (active) in the assay on N140; 1 µM (active) in the assay on P93_24; 3.55 µM (active) in the assay with P94_40; 3.16 µM (active) in the assay on PAD; 2 µM (active) with PC15; 3.79 µM (active) in the assay with PC26. Also, the Potency in the assay on PC49 was 3.16 µM (active); with SC27B, 0.891 µM (active); in the assay on TAB109 it was 3.98 µM (active); with TAB113 it was 2 µM (active).

Turning to `O=C(COc1ccc(Cl)cc1)N1CCN(Cc2ccc3c(c2)OCO3)CC1`, the Potency result in the assay on N140, with P93_24, in the assay with P94_40, with PAD, with PC15 and in the assay on PC26 was “inactive” throughout. For the same molecule, the Potency entry in the assay with PC49, in the assay with SC27B, with TAB109 and in the assay on TAB113 was “inactive” each time.

In the case of `CCOC(=O)OC(C)OC1=C(C(=O)Nc2ccccn2)N(C)S(=O)(=O)c2ccccc21` (stereo not given), the Potency result in the assay with N140, in the assay with P93_24, in the assay on P94_40, in the assay on PAD, in the assay on PC15 and in the assay on PC26 was “inactive” each time. In addition, the Potency result with PC49, with SC27B, in the assay with TAB109 and in the assay on TAB113 was “inactive” throughout.

Turning to `C[C@H](O)C(=O)Nc1c(I)c(C(=O)NC(CO)CO)c(I)c(C(=O)NC(CO)CO)c1I`, the Potency result in the assay on N140, in the assay with P93_24, in the assay on P94_40, in the assay on PAD, in the assay on PC15 and in the assay with PC26 was “inactive” in each case. In addition, the Potency entry in the assay on PC49, with SC27B, with TAB109 and with TAB113 was “inactive” throughout.

For the molecule `O=C(Nc1ccc(Cl)c(Cl)c1)C1CC1`, the Potency result with N140, in the assay with P93_24, in the assay with P94_40, with PAD, in the assay on PC15 and with PC26 was “inactive” in each case. Also, the Potency result in the assay with PC49, with SC27B, in the assay with TAB109 and in the assay on TAB113 was “inactive” in each case.

Take `Nc1ccc(C(=O)O)cc1`: the Potency result in the assay on N140, with P93_24, in the assay on P94_40, in the assay on PAD, in the assay on PC15 and in the assay with PC26 was “inactive” in each case. The Potency result in the assay with PC49, with SC27B, in the assay with TAB109 and in the assay on TAB113 was “inactive” each time.

In the case of `Cc1c(C)n(CCN(C)C)c2ccc(C(=O)OCCN(C)C)cc12`, the Potency result in the assay on N140, in the assay with P93_24, in the assay on P94_40, in the assay on PAD, in the assay on PC15 and with PC26 was “inactive” each time. Moreover, the Potency result in the assay with PC49, in the assay on SC27B, with TAB109 and with TAB113 was “inactive” each time.

With `CN(C)/N=N/c1nc[nH]c1C(N)=O`, the Potency result with N140, in the assay on P93_24, with P94_40, in the assay with PAD, with PC15 and in the assay on PC26 was “inactive” in each case. For the same molecule, the Potency entry in the assay on PC49, with SC27B, in the assay with TAB109 and in the assay with TAB113 was “inactive” throughout.

`CCOC(=O)c1cccc(N)c1`: the Potency entry with N140, in the assay with P93_24, with P94_40, in the assay on PAD, in the assay with PC15 and in the assay on PC49 was “inactive” in each case. Also, the Potency entry in the assay on SC27B, with TAB109 and in the assay with TAB113 was “inactive” each time. Besides, in the assay on PC26, the Potency is 16.9 µM (active).

Consider `N[C@@H](Cc1cnc[nH]1)C(=O)O`, for which the Potency result in the assay on N140, in the assay on P93_24, in the assay on P94_40, with PAD, in the assay on PC15 and in the assay on PC26 was “inactive” each time. In addition, the Potency result in the assay on PC49, with SC27B, with TAB109 and in the assay with TAB113 was “inactive” in each case.

As to `COC(=O)[C@@H]1CC2=CC(=O)CC[C@]2(C)[C@@]23O[C@@H]2C[C@@]2(C)[C@@H](CC[C@@]24CCC(=O)O4)[C@H]13`, the Potency entry with N140, with P93_24, with P94_40, in the assay with PAD, in the assay with PC15 and in the assay on PC26 was “inactive” in each case. For the same molecule, the Potency entry in the assay with PC49, in the assay on SC27B, in the assay with TAB109 and in the assay with TAB113 was “inactive” in each case.

For `Cc1c(C(C)C)c(=O)n(-c2ccccc2)n1C`, the Potency entry in the assay on N140, in the assay with P93_24, with P94_40, in the assay with PAD, in the assay on PC15 and in the assay with PC26 was “inactive” throughout. For the same molecule, the Potency entry in the assay with PC49, in the assay with SC27B, in the assay on TAB109 and with TAB113 was “inactive” throughout.

In the case of `CCOC(=O)COc1ccc2c(C)c(CCN(CC)CC)c(=O)oc2c1Cl`, the Potency result in the assay with N140, in the assay with P93_24, with P94_40, in the assay on PAD, in the assay on PC15 and with PC26 was “inactive” throughout. Further, the Potency result in the assay on PC49, in the assay with SC27B, in the assay with TAB109 and in the assay on TAB113 was “inactive” in each case.

Take `C[N+]1(CCCCC[N+]2(C)CCCC2)CCCC1`: the Potency entry in the assay with N140, in the assay with P93_24, in the assay with P94_40, in the assay on PAD, in the assay on PC15 and in the assay with PC26 was “inactive” each time. Further, the Potency entry in the assay on PC49, in the assay on SC27B, in the assay on TAB109 and with TAB113 was “inactive” each time.

For `COc1cc(OC)cc(OC)c1`, the Potency entry with N140, in the assay with P93_24, with P94_40, in the assay on PAD, with PC15 and in the assay on PC26 was “inactive” in each case. Further, the Potency result in the assay on PC49, with SC27B, with TAB109 and with TAB113 was “inactive” each time.

`O=c1ccc2ccccc2o1`: the Potency result with N140, in the assay on P93_24, in the assay with P94_40, in the assay with PAD, in the assay on PC15 and in the assay on PC26 was “inactive” in each case. For the same molecule, the Potency entry in the assay with PC49, with SC27B, in the assay with TAB109 and with TAB113 was “inactive” throughout.

Turning to `Nc1cc(Cl)c(NC2=NCCN2)c(Cl)c1`, the Potency entry in the assay with N140, in the assay on P93_24, in the assay on P94_40, in the assay on PAD, in the assay on PC15 and in the assay on PC26 was “inactive” throughout. The Potency result in the assay with PC49, in the assay on SC27B, in the assay on TAB109 and in the assay on TAB113 was “inactive” each time.

For the molecule `Cc1c(C)n(Cc2ccccc2)c2ccc(C(=O)OCCN(C)C)cc12`, the Potency result with N140, with P93_24, in the assay on P94_40, in the assay on PAD, in the assay on PC15 and in the assay with PC26 was “inactive” in each case. Moreover, the Potency result in the assay with PC49, in the assay on SC27B, in the assay with TAB109 and in the assay on TAB113 was “inactive” throughout.

As for `CCCCCC=CCC=CCCCCCCCC(=O)OCC`, the Potency entry in the assay with N140, in the assay with P93_24, in the assay on P94_40, in the assay with PAD, in the assay on PC15 and in the assay with PC26 was “inactive” in each case. Moreover, the Potency entry in the assay on PC49, in the assay with SC27B, in the assay with TAB109 and in the assay with TAB113 was “inactive” in each case.

Consider `COc1cc(NS(C)(=O)=O)ccc1Nc1c2ccccc2nc2ccccc12`, for which the Potency in the assay on N140 was 2 µM (active); in the assay with P93_24, 3.16 µM (active); in the assay with P94_40, 2.51 µM (active); with PAD, 1.41 µM (active); with PC15, 2.82 µM (active); in the assay on PC26, 5.36 µM (active). For the same molecule, the Potency in the assay with PC49 is 3.16 µM (active); with SC27B, 2.24 µM (active); in the assay with TAB109, 3.16 µM (active); in the assay with TAB113, 2 µM (active).

Take `CC(Cc1cccc(C(F)(F)F)c1)NCCOC(=O)c1ccccc1` (stereo not given): the Potency entry with N140, in the assay on P93_24, in the assay on P94_40, with PAD, with PC15 and in the assay with PC26 was “inactive” each time. For the same molecule, the Potency entry in the assay on PC49, with SC27B, in the assay with TAB109 and with TAB113 was “inactive” in each case.
